Results from ChEMBL document CHEMBL3988442, “University of Dundee, Small-Polar-MMV Screening Library” (2021).
About 13,000 (27%) of roughly 48,000 compounds showed an effect of 50% or more. The list shows a part of the results.

The compounds below were run on Wolbachia pipientis (assay: Anti-Wolbachia Cell-Based Screen). Conditions: 5 µM.
Format: functional
Set-up: scale not given: in the data most compounds retested in dose-response had high values
For `COc1ccc(N2CCN(C(=O)CCCc3cn[nH]c3)CC2=O)cc1`, the “Percent Effect” value was -15.55%.
In the case of `Cc1ccc(N2CCO[C@H]3CN(Cc4cc(C)on4)CC[C@H]3C2=O)cn1.O=C(O)C(F)(F)F.O=C(O)C(F)(F)F`, the “Percent Effect” value is reported as -4.354%.
With `N#CC1(C(=O)N2CCN(c3nccs3)CC2)CCCCC1` the “Percent Effect” value was -10.71%.
For `COc1ccc(CNCCc2cc(F)cc3c2OCOC3)cc1O`, the “Percent Effect” value was 19%.
For `O=C(O)C(F)(F)F.O=C1CC(c2ccncc2)C2(CCN(C(=O)c3cccc(F)c3)CC2)N1` (stereo not drawn), the “Percent Effect” value was 8.556%.
For `CN1CC(c2ccccc2)C2(CCN(C(=O)c3cccn3C)CC2)C1=O` (stereo not drawn), the “Percent Effect” value was -2.229%.
For `Cc1nc(C)c(C(=O)N2CCCc3c(F)ccc(F)c32)o1`, the “Percent Effect” value was -4.238%.
`Cc1ccc(CCNC(=O)NC2CCN(CC(F)(F)F)C2=O)cn1` (stereo not drawn) was tested, and the “Percent Effect” value was -2.04%.
For `O=C(c1c[nH]c(=O)[nH]1)N1CCCC2(CCC(=O)N(C3CCCC3)C2)C1` (stereo not drawn), the “Percent Effect” value was 5.666%.
In the case of `OC(CNc1ncnc2c1CCNCC2)C(F)(F)F` (stereo not drawn), the “Percent Effect” value is reported as -1.789%.
`COc1ccc(OCCNCCn2cccn2)cc1` was tested, and the “Percent Effect” value was -1.614%.
For `CC(C#N)CN(C)Cc1ccc(Cl)c2cccnc12` (stereo not drawn), the “Percent Effect” value was -6.534%.
For `O=C(NCCc1nnc2n1CCC2)NCC1(c2ccccc2)CC1`, the “Percent Effect” value was 95.51%.
For `CCOC1CCC2(CCN(C(=O)c3csnn3)CC2)c2ccccc21` (stereo not drawn), the “Percent Effect” value was 117.6%.
In the case of `CS(=O)(=O)N[C@H]1CN(CCOCc2ccccc2)C[C@@H]1C1CC1`, the “Percent Effect” value is reported as -6.261%.
For `Cn1cc(CN2CCOC3(CCCN(c4cccc(F)c4)C3)C2)cn1.O=C(O)C(F)(F)F.O=C(O)C(F)(F)F` (stereo not drawn), the “Percent Effect” value was -4.147%.
`O=CO.c1cc2nccc(CC3CCCN(Cc4c[nH]cn4)CC3)c2cn1` (stereo not drawn) was tested, and the “Percent Effect” value was 92.48%.
`CNC(=O)C(C)(C)N1CCC[C@H]1C(=O)NC1CC1` was tested, and the “Percent Effect” value was 8.345%.
`Cc1cnc(C2CCCN(C(=O)c3c[nH]c(=O)[nH]c3=O)C2)s1` (stereo not drawn) was tested, and the “Percent Effect” value was 107.7%.
For `CCOc1ccccc1CSc1nnc(CC2CCS(=O)(=O)C2)n1C` (stereo not drawn), the “Percent Effect” value was 3.399%.
For `CCOCCN1CCN(Cc2nnc(-c3occc3C)o2)CC1CC` (stereo not drawn), the “Percent Effect” value was 4.766%.
In the case of `O=C(NCc1ccccc1CN1CCC(O)CC1)Nc1cccnc1`, the “Percent Effect” value is reported as -0.5671%.
With `Cc1ccc2[nH]c(CN(C)c3cc(CN)nc(C)n3)nc2c1` the “Percent Effect” value was -0.384%.
In the case of `Nc1nc2c(c(NCc3nc(-c4ccncc4)n[nH]3)n1)CCCC2`, the “Percent Effect” value is reported as -1.758%.
With `Fc1ccc(N2CCCN(c3ccc(Cn4ccnc4)cn3)CC2)cc1` the “Percent Effect” value was 119.2%.
With `COc1ccc(F)cc1C(C(=O)O)N1CCSCC1` (stereo not drawn) the “Percent Effect” value was -3.942%.
With `CCN(Cc1nc(-c2ccco2)no1)Cc1cccc2c1OCO2` the “Percent Effect” value was -4.038%.
`COc1cccc(CN2CC[C@H](NC(C)=O)[C@@H](O)CC2)c1F` was tested, and the “Percent Effect” value was 34.02%.
